Each structure is given as a SMILES string. Screen size: about 48,000 compounds; about 13,000 (27%) showed an effect of 50% or more. This is one part of the list.

In the assay the test system is Wolbachia pipientis. Description: Anti-Wolbachia Cell-Based Screen. It counts as functional. Further details: scale not given: in the data most compounds retested in dose-response had high values. Particulars: 5 µM.
With `CN(C)CC(=O)N1CCc2ncnc(-c3ccsc3)c2CC1`, the “Percent Effect” value was -2.469%. Consider `CC(CC(=O)Nc1ncn(CC(=O)NCc2ccccc2)n1)C1CC1` (stereo unspecified), for which the “Percent Effect” value is -9.655%. Take `C[C@@]1(O)CCN(Cc2cc[nH]n2)C[C@H]1Oc1cccc(F)c1`: the “Percent Effect” value was found to be 94.39%. In the case of `CCOCCCOC(=O)c1ccc2c(c1)[nH]c(=O)n2C`, the “Percent Effect” value was -4.386%.

Consider `CN(C)c1nc(N2CCCC2)nc2c1CCN(C(=O)c1ccco1)CC2.O=C(O)C(F)(F)F.O=C(O)C(F)(F)F`, for which the “Percent Effect” value was found to be 15.95%. For the compound `Cc1cc(C(F)(F)F)nc(CCNC(C)Cn2nc(C)cc2C)n1` (stereo unspecified), the “Percent Effect” value is recorded as 119.2%. As for `CC1(C)CN(Cc2csc(CS(C)(=O)=O)n2)Cc2ccccc21`, the figure is -1.783%; as for `Cc1ccc(-c2nnc(CN3CCN(c4ccccn4)CC3)o2)cc1`, 118.2%; as for `Cc1cc(N2CCN(C(=O)c3cc(Cl)c[nH]3)CC2)nc(C(C)C)n1`, -12.01%.

As to `Cc1nc(C)c(C(=O)N2Cc3ccccc3OCC2Cn2ccnc2)o1` (stereo unspecified), the “Percent Effect” value came out at -31.31%. `CCCSc1ccccc1NC(=O)N1CCN(C(=O)c2ccc[nH]2)CC1`: the “Percent Effect” value is listed as -3.563%. As for `CNC(=O)c1cccc(CN2CCC(N(C)Cc3nnc(C)o3)C2)c1` (stereo unspecified), the figure is 0.9226%; as for `CNS(=O)(=O)c1ccc(C(=O)NC2CCc3nc(C)cn3C2)o1` (stereo unspecified), -2.01%; as for `Cl.Cn1cc(CN(Cc2ccccc2)Cc2ccccn2)cn1`, 101.3%. Regarding `CSCCCN1C(=O)CC[C@H]2CN(Cc3ncc[nH]3)CC[C@H]21`, the “Percent Effect” value was determined as -3.327%. On to `COCCN1C[C@@H]2CN(c3cnccn3)C[C@@H]2C1=O`, for which the “Percent Effect” value amounted to -23.71%. As for `Cc1ncsc1CCN(C)C1CCN(c2ncnc3[nH]cnc23)CC1`, the figure is 13.21%; as for `Cn1cc(-c2ccc(C3CCCCN3Cc3cccnc3)cn2)cn1` (stereo unspecified), 97.17%; as for `O=C(NCC1(c2ccc(F)cc2)CCC1)N1CCC2(CCOCC2)C1`, -1.308%. As for `CCc1nnc(CSc2ccccn2)o1`, the “Percent Effect” value was -8.933%. Take `CCn1cc(CN2CCCN(C(=O)CCN3CCCC3=O)CC2)cn1`: the “Percent Effect” value is reported as 112.3%.

Turning to `CCc1nc(C(=O)NCc2ccc(N3CCNC(=O)C3)c(F)c2)c[nH]1`, the “Percent Effect” value was -14.99%. As for `O=C(NC1CCN(c2ccccc2OC(F)F)C1)c1cccnc1` (stereo unspecified), the figure is -18.54%; as for `CN(C)CC1CSCCCN1C(=O)c1ccsc1` (stereo unspecified), 106.6%; as for `CN(CCOc1cccc(S(C)(=O)=O)c1)c1ccccc1`, 88.15%.

Turning to `c1ccc(N2CCCC(c3nc(-c4cccnn4)no3)C2)nc1` (stereo unspecified), the “Percent Effect” value was -11.75%. Turning to `CN(C(=O)NC1CC1)C1CCN(c2ccc(Cl)cc2)CC1`, the “Percent Effect” value turned out to be 95.01%. Regarding `CC(=O)N1CCN(CCNS(=O)(=O)c2cc(F)ccc2C)CC1`, the “Percent Effect” value was found to be 96.01%. As for `O=C(C1CN(c2ncc(F)cn2)CC12CCOCC2)N1CCOCC1` (stereo unspecified), the figure is -0.101%. Consider `Cn1cc(-c2cnc(-c3ccnn3C)nc2)cc1C(=O)NC1CC1`, for which the “Percent Effect” value amounted to 95.89%. As for `CCN1CCN(C2CCN(Cc3nc(-c4ccoc4)no3)CC2)C1=O`, the figure is -10.87%; as for `Cc1nn(C)c(N(C)C)c1CNCc1cnn(Cc2ccccc2)c1`, 0.347%. As for `CCCn1ncc(C(=O)N2CCC(N3CCCCC3)CC2)c1C`, the figure is -9.333%.

For `COc1ccc(-c2nnc(CN3CCNC(=O)C3)o2)cc1`, the “Percent Effect” value is given as -34.6%.

For `Cn1ncc2c(NCC3CCS(=O)(=O)C3)nc(C3CCCC3)nc21` (stereo unspecified), the “Percent Effect” value is recorded as -5.604%. As for `CCOc1cc(C)c(-c2cc(N)[nH]n2)cc1OCC`, the figure is 103.8%. As for `Cn1cc(CN2CCc3onc(C(=O)Nc4cccnc4)c3C2)cn1`, the figure is 104.3%; as for `COc1ccc(F)cc1C(=O)N1C[C@H]2CC[C@@H]1CN(c1ncccn1)C2`, 11.2%; as for `CC(NCCCc1cnn(C)c1)c1ccc(Cl)s1` (stereo unspecified), 3.726%.

Take `O=C(NCCCn1cnnc1)C1CCCN(C2CCCC2)C1` (stereo unspecified): the “Percent Effect” value was found to be 8.155%. As for `Cl.NC1CCN(C(=O)c2c(F)cccc2Br)CC1`, the figure is 2.266%; as for `CN(C)C(=O)CC1CC2(CCN(c3ncccn3)CC2)c2ccccc21.O=C(O)C(F)(F)F` (stereo unspecified), 8.977%. As for `CCc1nc2n(n1)CCCC2Nc1nc(C(C)C)ns1` (stereo unspecified), the figure is -21.17%.

In the case of `COCc1cncc2c1CCN(C(=O)c1cccc(C#N)c1)C2.O=C(O)C(F)(F)F`, the “Percent Effect” value came out at 95.5%. Consider `CCOc1cccc(CCNC(=O)Cc2ccccc2O)n1`, for which the “Percent Effect” value was determined as -26.19%.

In the case of `Cc1nccn1[C@@H]1CC[C@@H](NC(=O)Cn2c(C)nc3ccccc32)[C@H]1O`, the “Percent Effect” value is listed as 99.52%. As for `CCN(CC)CCn1ccnc1-c1cccc(C#N)c1`, the figure is 11.68%; as for `c1cc(C2CCCN2Cc2nnnn2C2CC2)cs1` (stereo unspecified), -19.47%.

Take `O=C(NCCSC1CCCC1)c1cc(C2CC2)on1`: the “Percent Effect” value came out at 6.284%.

In the case of `Cn1nc(CNC(=O)CC#N)c2c1CN(CC1CC1)CC2.O=C(O)C(F)(F)F`, the “Percent Effect” value was -7.895%. Regarding `CCCc1noc(CCC(=O)N2CCN(C)CC2c2ccccc2)n1` (stereo unspecified), the “Percent Effect” value is 7.741%.

Turning to `O=C(Nc1ccccn1)C1=NN(c2ccccc2)C(=O)CN1`, the “Percent Effect” value is on record as -0.4273%. As for `COc1ccc(CN2C[C@@H]3OCC(=O)N(CC(N)=O)[C@@H]3C2)cc1`, the figure is -8.877%; as for `CN(Cc1ccc(Cl)s1)C(=O)NCCN1CCCCCC1=O`, -12.97%; as for `Cc1cc(N2CCC(N(C)C(=O)c3ccccc3)CC2)nc(C)n1`, -0.5132%. For the compound `CNC(=O)[C@@]12CCO[C@@H]1CCN(S(=O)(=O)c1ccccc1)C2`, the “Percent Effect” value is given as -56.29%. As for `COCCNS(=O)(=O)c1ccc(Cl)c(C(=O)N(C)Cc2ccsc2)c1`, the figure is 14.25%. As for `O=C(CCOc1ccccc1F)N1CCCC1Cn1cccn1` (stereo unspecified), the figure is 123.4%; as for `Cc1ccc(CN2C[C@H](O)C[C@H]2c2nc(-c3ccc(F)cc3)no2)cc1`, -12.23%; as for `O=S(=O)(C1CC1)N1CCCn2nnc(Cn3cccc3)c2C1`, 109%.

Regarding `CCn1cc(S(=O)(=O)N2CCC3(CCCN(CC4CCC4)C3=O)C2)cn1` (stereo unspecified), the “Percent Effect” value was -1.219%. As for `c1csc(CN2CCc3nc(N4CCOCC4)nc(NC4CC4)c3C2)n1`, the figure is -41.6%; as for `CC(=O)N1C[C@H]2CNC[C@@]2(C(=O)NCCOc2ccccc2F)C1`, -24.48%; as for `Cc1cc(-c2cc(F)ccc2C(=O)O)nc(C2CCCCN2C(C)C)n1` (stereo unspecified), 125.8%.

Consider `COc1cccc(CN2CC[C@H](NC(C)=O)[C@@H](O)CC2)c1F`, for which the “Percent Effect” value was 34.02%. For the compound `Cc1cnn(CCCNC(=O)NC2CCN(CC(F)(F)F)C2=O)c1` (stereo unspecified), the “Percent Effect” value was -8.389%.

The record behind these values is ChEMBL document CHEMBL3988442, “University of Dundee, Small-Polar-MMV Screening Library” (2021).
